An excerpt weighted towards active compounds, which were near 11% of everything screened.
Pf growth 96h = Primary qHTS for delayed death inhibitors of the malarial parasite plastid, 96 hour incubation. Potency, µM (titrated, usually from 28.7 µM), for inactives: at the top dose activity change, negative = inhibition, hits mostly inhibitors. 6.9% of 320,000 active. AID 504834, 2011. P. falciparum luciferase reporter growth, 96 h; further: on the % scale 0 is the no-effect control and ±100 the full control effect
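96 h incubation, 37 C, 5% CO2, of luciferase-reporter P. falciparum-infected RBCs (2% hematocrit, 0.05% parasitemia final) with test compounds; endpoint luminescence.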
Sm TGR inh = qHTS Assay for the Inhibitors of Schistosoma Mansoni Peroxiredoxins; Schistosoma mansoni thioredoxin glutathione reductase (TGR), Q962Y6; purified TGR, DTNB reduction, TNB absorbance 405 nm; Potency, µM (highest dose often 114 µM), for inactives: at the highest dose activity change, negative = inhibition, most hits filed as inhibitors; 3% of 360,000 active; further: on the % scale 0 is the no-effect control and ±100 the full control effect; nearly all actives have a fitted effect of over 60% in size
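Kinetic colorimetric format: TGR-catalysed, NADPH-driven DTNB reduction monitored via TNB absorbance. Enzyme dispensed at 20 nM; compound exposure 15 min at room temperature before reaction start.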
Pf growth 48h = Primary qHTS for delayed death inhibitors of the malarial parasite plastid, 48 hour incubation; P. falciparum luciferase growth in erythrocytes, 48 h; AID 504832, 2011; Potency, µM (top dose mostly 28.7 µM), for inactives: at the top dose activity change, negative = inhibition, usual class: inhibitors; 5.9% of 310,000 active; further: on the % scale 0 is the no-effect control and ±100 the full control effect
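Cell-based growth assay: transgenic P. falciparum expressing firefly luciferase, cultured in red cells within RPMI 1640 containing 0.5% w/v Albumax, 24 mM bicarbonate and gentamycin. A drop in luciferase activity indicates inhibition.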
AMA1-RON2 inh = qHTS for Inhibitors of AMA1-RON; Towards Development of Antimalarial Drug Lead: Primary Screen; Plasmodium falciparum AMA1 (3D7) - RON2 peptide interaction; AlphaScreen AMA1-biotinylated RON2 peptide binding; Potency, µM (titrated, usually from 58.2 µM), for the others: top-dose activity change, negative = inhibition, actives largely listed as inhibitors; 0.2% of 360,000 active;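 further: 0% = vehicle wells and -100% = peptide control; nearly all actives have a fitted effect of over 45% in size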
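AMA1 (3D7) with his tag at 25 nM final met compounds first, then biotinylated RON2 peptide at 25 nM; detection used donor plus acceptor beads, 10 µg/mL apiece, read by AlphaScreen after 30 min at room temperature.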
NS1 function inh = qHTS Assay for Inhibitors of Influenza NS1 Protein Function; Potency, µM (doses to about 46.1 µM), for the others: at the top dose activity, positive = more growth; 0.4% of 270,000 active; AID 2326, 2010; calls by dose curve; further: actives are rising curves; nearly all actives have a fitted effect of over 50% in size
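Read-out: OD600 growth recovery of NS1-expressing budding yeast. Cells grown overnight at 30C in -URA glucose medium, washed, resuspended and diluted 1:100 in 2% galactose assay medium, pH 6.0. Same strain lacking NS1 served as positive control.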
An asterisk follows results filed as active; i = inactive; ? = inconclusive; . = no result shown; [ ] = remark or other dose. Unless noted, the call rests on the fitted dose curve; in most records, active means well fitted curve in the direction sought with a large enough effect; inconclusive means small, poorly fitted or top-dose-only effect, or another doubt; inactive means no such curve, though single readings can be large; an effect the other way counts as inactive or inconclusive. Potency means the concentration at half of the fitted maximal effect.

SMILES	Pf growth 96h	Sm TGR inh	Pf growth 48h	AMA1-RON2 inh	NS1 function inh
CCOC(=O)c1ccc(-n2c(CCC(=O)O)ccc2-c2ccc(F)cc2)cc1	57%	22µM*	3%	-11%	2%
CCCn1nc(C(=O)Nc2cc(C(=O)OC)ccc2C)c2ccccc2c1=O	?	12%	-11%	0%	3%
Cc1cccc(NC(=O)CSc2cc(C)c(C#N)c3nc4ccccc4n23)c1	32%	0%	?	5%	-1%
COc1ccccc1CNC(=O)Cn1c(=O)nc(-c2ccccc2)c2ccccc21	.	-5%	.	.	.
CCN(CC(=O)NC(c1ccccc1)c1ccccc1)Cc1nc2ccccc2c(=O)[nH]1	7.4µM*	4%	12µM*	128%	-4%
CCCS(=O)(=O)NC(=O)C1(C)CCN(C(=O)Cc2ccc(OC)c(OC)c2)C1 (stereo not given)	.	.	.	3%	.
O=C(NCCCNCc1ccccc1)c1ccncc1	?	0%	-2%	-7%	0%
O=C1C(Cl)=C(NCC2CCCO2)C(=O)N1C1CCCCC1 (stereo not given)	?	-19%	?	-3%	-7%
CC(C)Cn1c(C(C)C)nc([N+](=O)[O-])c1Sc1ccc(Cl)cn1	9.3µM*	-28%	9.3µM*	3%	-8%
Cc1ccccc1C[n+]1cccc2ccccc21	?	-1%	0.37µM*	5%	.
CC1CC(c2ccccc2)=Nc2ccccc2N1 (stereo not given)	25%	?	40%	-2%	-2%
CCC1CCCCN1S(=O)(=O)c1ccc(N2CCCCS2(=O)=O)cc1 (stereo not given)	.	-6%	.	.	.
COc1ccc(-c2ncncc2-c2ccc(OC)c(OC)c2)c(O)c1	-17%	-23%	-11%	11%	0%
CCCC(c1nnnn1CS(=O)(=O)c1ccc(C)cc1)N1CCC(C(N)=O)CC1 (stereo not given)	36%	3%	0%	14%	4%
O=S(=O)(O)c1ccc(O)c2cc(Nc3ccccc3)ccc12	.	.	.	3.2µM*	.
COc1ccc2[nH]c(C)c(C(=O)CN(C)C)c2c1	?	40µM*	?	14%	2%
CCCN(CCC)C(=O)c1ccc2c(c1)N(CC)C(=O)c1ccccc1S2(=O)=O	-17%	-11%	2%[0.00184 µM]	4%	-6%
CC(C)NCC(O)COc1cccc2[nH]ccc12 (stereo not given)	0.85µM*	2%	-3%	.	?
OC1CCCN(Cc2cccc3ccccc23)C1 (stereo not given)	.	-12%	4%	18%	8%
COc1ccc(C(=S)NCS(=O)(=O)c2ccc(C)cc2)cc1	7%	2.5µM*	10%	-3%[11.6 µM]	1%
COc1ccccc1N(C(=O)CCl)c1cn(C(C)=O)c2ccccc12	?	3.2µM*	?	4%	3%
COc1ccc(N=Nc2ccc(O)c3ncccc23)cc1	0.52µM*	-14%	0.59µM*	56%	17%
CC(=O)Nc1ccc(-c2nnc(SCC(=O)NCc3ccco3)n2C)cc1	6.6µM*	-16%	.	28%	7%
CSc1nc(SCC(=O)NC(c2ccccc2)c2ccccc2)c2c3c(sc2n1)CN(C)CC3	2.9µM*	-5%	7.4µM*	?	25%
COc1ccccc1OCC(=O)Nc1cc(C(F)(F)F)ccc1-n1cncn1	?	0%	9.3µM*	2%	.
SMILES	Pf growth 96h	Sm TGR inh	Pf growth 48h	AMA1-RON2 inh	NS1 function inh
CCOc1cccc(CC(=O)N2CCc3c([nH]c4ccccc34)C2c2ccccc2)c1OCC (stereo not given)	.	3%	.	.	.
N=c1c(S(=O)(=O)c2ccc(Br)cc2)cc2c(=O)n3ccccc3nc2n1C1CCCC1	12µM*	-8%	10µM*	-8%	23%
COc1cc(OC)cc(C(=O)Nc2cc(-c3nc4cccnc4s3)ccc2C)c1	.	-3%	.	.	.
Cc1ccc(NC(=O)CSc2nc3nc(C)cc(C)c3c(=O)[nH]2)cc1	2.3µM*	9%	28%	-8%	4%
O=C1OCC/C1=C\c1ccc(O)cc1	31%	-6%	76%	1%	1%
O=c1oc2c(CN3CCCC3)c(O)ccc2cc1-c1ccccc1	.	-8%	.	.	.
COc1ccc(NC(=O)CN(C)C(=O)c2cn(-c3ccccc3)nc2-c2ccc(Cl)cc2)cc1	?	-3%	10µM*	-20%	.
O=c1cc(-c2ccc(F)cc2F)[nH]c2ccccc12	0%	1%	11%	.	?
Cc1cccc(C)c1NC(=O)CN(C)C(=O)c1cccc(S(=O)(=O)N2CCN(c3ccccc3)CC2)c1	?	5%	-8%	-13%	-18%
CCOC(=O)c1cc(-c2ccc(C)cc2)n(CC(=O)NC2CCCCCC2)c1C	.	7%	.	.	.
Oc1c(Br)cc(Br)cc1CN1CCN(Cc2ccccc2)CC1	.	-6%	1.9µM*	?	2%
O=C(CCN1C(=O)c2ccccc2S1(=O)=O)N1CCN(c2ccccc2F)CC1	19%	1%	-24%	-5%	.
COCCOC(=O)c1[nH]c2c(c1C)C(=O)CC(c1ccc(F)cc1)C2 (stereo not given)	?	2%	.	-10%	-46%
CCC(C)c1ccc(NC(=O)c2[nH]c(C)c(C(C)=O)c2C)cc1 (stereo not given)	3.3µM*	-14%	4.7µM*	-17%	9%
CCNc1nc(Oc2ccc(C(=O)OCC)cc2)nc(SC)n1	6%	-25%	12µM*	12%	-32%
Oc1c(CN2CCCC(C(F)(F)F)C2)cc(Cl)c2ccccc12 (stereo not given)	?	2µM*	?	-2%	-4%
Cc1cc(C(=O)N(C)C2CCCCC2)no1	30%	0%	6%	-2%	3%
CC1CCc2c(sc(NC(=O)c3ccco3)c2C(=O)O)C1 (stereo not given)	21%	5%	15%	2%	-108%
CCN(CC)C(=O)C1CCCN(c2ccc([N+](=O)[O-])cc2/C=N/NC(=O)c2cccc(Br)c2)C1 (stereo not given)	2.1µM*	2%	4.1µM*	48%	?
CCn1cc(Cl)c(C(=O)N2N=C(c3ccc4ccccc4c3)CC2c2ccccc2O)n1 (stereo not given)	1.5µM*	0%	2.1µM*	?	23%
COCc1cccc(-c2csc(C(NC(C)=O)c3ccc(F)c(F)c3)n2)c1 (stereo not given)	.	.	.	0%	.
O=C([O-])c1cc(-c2ccccc2)cc(-c2ccccc2)[n+]1CCc1ccc(Cl)cc1	.	.	.	8%	.

Compound activity (PubChem BioAssay)
